Compounds with a hit are over-represented: about 4.1% of the library has one in this group of screens.
DAX1 inh-1 = DAX1 (NR0B1) inhibitors on StAR promoter, primary screen, cell-based, luminescence, SF-1 (NR5A1), full-length DAX-1. HEK293T StAR-luciferase reporter, SF-1/DAX-1 repression relief. inhibition, % at 6.8 µM. 370,000 tested, 1.1% active. AID 652010, 2013;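 active means inhibition above the mean over all tested compounds plus 3 SD, cut at about 3.6% in these data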;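 further: higher inhibition means more luminescence from relief of DAX-1 repression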
ssDAF12 agonist = S. stercoralis DAF-12 nuclear receptor activators, primary screen, cell-based, luminescence, HEK293, GRIP1 co-expression, lit1-tk-luc; 370,000 tested, 1% active; activation, % at 6.8 µM; AID 652126, 2013; HEK293 ssDAF-12/GRIP1 lit1-tk-luc reporter; % of 3 µM dafachronic acid response; Nuclear hormone receptor DAF-12 (Strongyloides stercoralis);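 active means activation above the mean over all tested compounds plus 3 SD, cut at about 0.9% in these data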
hgDAF-12 ag = H. glycines DAF-12 receptor agonists, primary screen, cell-based, luminescence, HEK293, GAL4 fusion, UAS-luciferase. Nuclear hormone receptor DAF-12 (Heterodera glycines), GAL4 fusion. HEK293 GAL4-hgDAF12 UAS-luciferase reporter, agonist luminescence; normalized to butyrate control. activation, % at 6.8 µM. 370,000 tested, 1.8% active;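 active means activation above a cutoff set at the mean of all screened compounds plus 3 SD, cut at about 10% in these data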
DAX1 inh-2 = DAX1 (NR0B1) inhibitors, primary screen, cell-based, HEK293, Gal4-DAX1, luciferase luminescence. HEK293 Gal4-DAX1 luciferase reporter. Nuclear receptor subfamily 0 group B member 1 (Homo sapiens), P51843. 340,000 tested, 0.99% active. inhibition, % at 6.75 µM;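 active means inhibition above the mean over all tested compounds plus 3 SD, cut at about 4.2% in these data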;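 further: inhibition shows as a rise in luminescence from relieved DAX1 repression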
Target sequence (P51843 207-470 limits assumed): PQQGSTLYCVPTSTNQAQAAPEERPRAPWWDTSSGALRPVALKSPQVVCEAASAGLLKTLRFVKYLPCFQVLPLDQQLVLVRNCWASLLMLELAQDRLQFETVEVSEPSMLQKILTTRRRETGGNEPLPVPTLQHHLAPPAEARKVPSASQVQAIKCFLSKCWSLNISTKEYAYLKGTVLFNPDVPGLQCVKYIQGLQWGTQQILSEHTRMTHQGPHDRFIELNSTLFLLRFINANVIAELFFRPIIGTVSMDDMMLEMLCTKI
hcDAF12 agonist = H. contortus DAF-12 nuclear receptor activators, primary screen, cell-based, luminescence, HEK293, lit1-tk-luc reporter; HEK293 hcDAF-12 lit1-tk-luc reporter; 0% DMSO, 100% Δ7-dafachronic acid; 370,000 tested, 1.4% active; AID 652067, 2013; activation, % at 6.8 µM;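 active means activation above the mean of all tested compounds plus 3 SD, cut at about 5.5% in these data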
A number is an active result; - = inactive; . = not tested or not shown.

SMILES | DAX1 inh-1 | ssDAF12 agonist | hgDAF-12 ag | DAX1 inh-2 | hcDAF12 agonist
CN(C)S(=O)(=O)c1ccc2nc(NC(=O)c3cccnc3)sc2c1 | - | - | 11 | 4.7 | -
O=C(NCCc1ccccc1)OCc1cn(Cc2cccc(F)c2F)nn1 | - | - | - | . | -
CCN(CC)CCCNc1ccc(-c2nnc(-c3ccc(OCC(C)C)cc3)o2)cn1 | - | - | - | - | -
COc1cccc2c1C(=O)c1c(O)c3c(c(O)c1C2=O)CC(O)(C(C)=O)CC3OC1CC(N(C)C)C(O)C(C)O1 (stereo unspecified) | - | - | - | - | -
N=c1cc(C2(O)CCCCC2)n2c(nc3ccccc32)s1 | 3.6 | - | 11 | - | -
CCN(CC)C(=O)c1cc2sc3ccccc3c2s1 | - | - | 12.2 | - | -
c1ccc(CSCc2ccccc2)cc1 | - | - | - | - | -
Cc1nc2c(ccc3nc(NC(=O)c4ccc5c(c4)OCCO5)sc32)s1 | - | - | - | - | -
Cc1nc2ccc(NC(=O)c3ccc(F)cc3Cl)cc2c(=O)[nH]1 | - | - | - | . | -
CC(C)NC(=O)c1cc(C2CCCCN2C(=O)c2ccc(C#N)cc2)on1 (stereo unspecified) | - | - | - | . | -
O=C(NC1CCCCC1)c1cc(C(=O)c2ccccc2Br)c[nH]1 | - | - | - | 6.4 | -
COc1cc(C=O)ccc1OCc1ccccc1Br | - | - | - | - | 6.2
O=C1N=C(N2CCCCC2)S/C1=C\c1ccccc1F | - | - | - | 4.3 | -
O=c1oc2ccccc2cc1NCc1ccccc1O | - | - | - | 4.2 | -
OC(CNCc1ccc(Cl)cc1)C(F)(F)F (stereo unspecified) | - | - | - | - | -
COc1ccccc1C(=O)NC(=S)N1CCCc2ccccc21 | - | - | - | - | -
OCCC(N1CCOCC1)C(O)(c1ccccc1)c1ccccc1 (stereo unspecified) | - | - | - | . | -
Cc1cccc(N=c2oc3cc(O)ccc3cc2C(N)=O)c1 | - | - | 12 | - | -
CCCOc1cccc(C2C(C(=O)c3ccc(C)o3)=C(O)C(=O)N2CCN2CCOCC2)c1 (stereo unspecified) | - | - | - | - | 5.8
Cc1cc(N2CCN(C(=O)Oc3ccc(-c4ccccc4)cc3)CC2)c2ccccc2n1 | - | - | - | . | -
O=C(c1ccccc1Cl)c1c(O)c2ccccc2oc1=O | - | - | - | 5.6 | -
CC(C)(C)C1CCC(=NNC(=O)c2ccccc2-n2cccc2)CC1 (stereo unspecified) | - | - | - | - | 6.0
Cc1ccc(/C=N/Nc2ccccn2)s1 | - | - | 10.7 | - | -
CCCN1CC23C=CC(O2)C(C(=O)O)C3C1=O (stereo unspecified) | - | - | - | 5.0 | -
COc1ccc(-c2nnc(SCc3ccccc3F)o2)cc1 | 4.4 | - | 12 | - | 6.4
SMILES | DAX1 inh-1 | ssDAF12 agonist | hgDAF-12 ag | DAX1 inh-2 | hcDAF12 agonist
CCN(CC)CCNC(=O)c1ccc(NC(=O)c2cccc(S(=O)(=O)N3c4ccccc4CC3C)c2)cc1 (stereo unspecified) | - | - | - | - | -
O=C(Nc1cc(Br)ccc1O)c1cc(-c2ccccc2)on1 | - | - | - | - | -
O=C(Nc1ccc(Br)cc1)c1ccc2c(c1)OCO2 | - | - | 13.0 | - | 6.5
COc1ccc2c(c1)CSC(c1ccccc1)C2=O (stereo unspecified) | - | - | - | - | -
CCc1nnc(NC(=O)c2ccc(OC)cc2)s1 | - | - | 11 | - | -
CC(C)(C)c1cc(C(F)(F)F)n2ncc(-c3ccccc3)c2n1 | - | - | - | - | -
CN1CCCN(Cc2cccc3ccccc23)CC1 | - | - | - | - | -
CCOc1ccc(-c2noc(-c3cccnc3)n2)cc1OC | - | - | - | - | -
Cc1ccc(S(=O)(=O)NC(C)(C)CN2CCC(Cc3ccccc3)CC2)cc1 | - | - | - | - | -
CCC[C@H]1[C@@H](NC(=O)c2cccc(C(F)(F)F)c2)CC[C@@]23CCCN2C(=O)CCC[C@@H]13 | . | - | - | . | -
COC(=O)c1[nH]c2ccc(F)cc2c1NS(=O)(=O)c1ccc(OC)cc1OC | - | 1.1 | - | - | -
CC(=O)c1cccc(NS(=O)(=O)c2ccc(N/C=C\C(=O)c3ccc(C)cc3)cc2)c1 | - | - | - | - | -
O=C1C(Cl)=C(N2CCCCCC2)C(=O)N1c1ccc(Br)cc1 | - | 2.2 | - | - | -
CSc1cccc(NC(=S)N(CCC(C)C)C(C)c2ccncc2)c1 (stereo unspecified) | - | - | - | 4.7 | -
COc1ccc(C(=O)CSC#N)cc1OC | - | - | 13 | - | -
COCCNc1nc2c(-c3cccc(C(F)(F)F)c3)nnn2c2ccccc12 | - | 1.3 | - | - | 6.5
Cc1ccccc1-c1csc(C(C)(O)c2ccc(F)c(F)c2)n1 (stereo unspecified) | - | - | - | . | -
O=C(N[C@@H](Cc1cccnc1)C(=O)N1CCC[C@H]1C(=O)NCc1ccccc1)c1ccc(Cl)c(Cl)c1 | - | - | - | . | -
Cc1cc(C(=O)CN2CCCCC2)c(C)n1-c1ccc(F)cc1 | - | - | - | - | -
Cc1oc2c(C)c3oc(=O)c(CCC(=O)N4C[C@H]5C[C@@H](C4)c4cccc(=O)n4C5)c(C)c3cc2c1C | - | - | - | 4.9 | -
CCOC(=O)[C@@H]1CSCCS(=O)(=O)N1C(=O)[C@H](Cc1ccccc1)NC(=O)OC(C)(C)C | - | - | - | . | -
CCOC(=O)C(NC(=O)c1ccccc1)(OCc1ccc(F)cc1)C(F)(F)F (stereo unspecified) | - | - | 12 | - | -
CCc1ccc(N(C(=O)Cn2nnc(-c3ccccc3)n2)C(C(=O)NC2CCCCC2)c2ccccn2)cc1 (stereo unspecified) | - | - | - | - | 6.5
c1ccc(-c2cnc(-c3ccccc3)nc2)cc1 | - | - | 10.6 | - | -
COc1ccc(C(=O)NNC(=S)NC(=O)c2ccc(OC)cc2)cc1 | - | - | - | - | -
SMILES | DAX1 inh-1 | ssDAF12 agonist | hgDAF-12 ag | DAX1 inh-2 | hcDAF12 agonist
CC1CCCCC1NC(=O)C1CCN(S(=O)(=O)c2ccc3c(c2)CCC(=O)N3)CC1 (stereo unspecified) | - | - | - | 5.1 | -
CCOC(=O)c1cc(C(=O)Nc2ccc(C)c(F)c2)nn1C | - | - | 10.7 | - | -
COc1ccc(/C(C)=N/Nc2nc3ccccc3nc2C)cc1 | - | 1.1 | - | - | 5.8
O=[N+]([O-])c1ccccc1S(=O)(=O)N1CCCc2ccccc21 | - | - | - | - | -
Cc1ccc(Cl)cc1N(CC(=O)Nc1cccc(N(C)S(C)(=O)=O)c1)S(C)(=O)=O | - | 1.1 | - | - | -
Cn1c(-c2ccccc2)cnc1SCC(=O)N1CCCc2ccccc21 | - | - | - | - | -
O=C(N/N=C/c1ccccn1)c1ccc(Cl)cc1 | - | - | - | - | -
CCOc1ccc(NC(=O)c2cccc3ccccc23)cc1 | - | - | - | - | -
O=C(C1=NN[C@@H]2C(=O)N(c3cccc(C(F)(F)F)c3)C(=O)[C@H]12)c1cnccn1 | - | - | - | 7.3 | -
O=C(CN1CCCc2ccccc21)NCc1ccccc1F | - | - | - | . | -
O=C(CSc1nc2nc(-c3cccs3)cc(C(F)(F)F)c2c(=O)[nH]1)C(F)(F)F | - | - | 13 | - | -
CSCC[C@H](NC(=O)OC(C)(C)C)C(=O)N1CCC(C(=O)N[C@@H](C)C(=O)NC(C)c2ccccc2)CC1 (stereo partly specified) | - | - | - | 8.3 | -

Source: PubChem BioAssay
